Source: PubChem
Hits are enriched below; roughly 17% of the tested compounds scored in any of these assays.
HT1080-NT tox = kills 2HG-producing HT-1080-NT fibrosarcoma cells. HT-1080-NT fibrosarcoma viability, CellTiter-Glo ATP luminescence, 48 h. Potency, µM (highest dose often 46.1 µM), for the others: at the top dose activity, negative = less viability, usual class: cytotoxic. hit rate 1.6% among 360,000;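 note: NT is the 2HG producing partner of a matched IDH1 knockdown line; 0% = DMSO-treated cells and -100% = media-only wells without cells; nearly all actives have a fitted effect of over 55% in size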
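Toxicity toward the 2HG-producing NT line was scored as %Activity, normalised to DMSO and no-cell wells, from CellTiter-Glo luminescence after 48 hours' treatment.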
HT1080 IDH1KD tx = HT-1080 IDH1 knockdown cell toxicity (counter line) | HT-1080 IDH1 knockdown viability, ATP luminescence, 48 h | Potency, µM (highest dose often 46.1 µM), for the others: at the highest dose activity, negative = toxicity, hits mostly cytotoxic | hit rate 2% among 360,000;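 note: 0% = DMSO wells and -100% = cell-free medium wells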
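Cytotoxicity counter-line: IDH1KD HT-1080, 48 h, CellTiter-Glo. Curves classed by r2, magnitude and activity.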
TGFb inhibitor = inhibitors of TGF-b signaling. HepG2 CAGA-GFP TGF-b/SMAD3 reporter, GFP fluorescence, 18 h; TGF-beta stimulated, 500 pg/mL final. Potency, µM (series often up to 46.1 µM), without a hit: at the highest dose activity, negative = inhibition, usual class: inhibitors. hit rate 1.2% among 410,000. AID 588855; note: % is set by controls: 0 for no effect and ±100 for the full control effect; nearly all actives have a fitted effect of over 65% in size
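Using HEPG2 CAGA-GFP reporter cells at 1000 cells/well, we pinned test compounds, stimulated with recombinant TGF-beta (500 pg/mL final) and measured total well GFP after 18 h.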
DT40 TDP1 CPT = DT40-hTDP1 cell growth loss with CPT | hit rate 12% among 420,000 | Potency, µM (doses to about 46.2 µM), for inactives: at the top dose activity change, negative = growth inhibition, most hits filed as inhibitors | AID 686979 | chicken DT40 Tdp1-/-;hTDP1 cells + 20 nM CPT, ATP luminescence, 48 h; note: % is set by controls: 0 for no effect and ±100 for the full control effect; nearly all actives have a fitted effect of over 55% in size
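Chicken DT40 Tdp1-/- cells stably complemented with human TDP1 were seeded at 400 cells/well in medium containing 20 nM camptothecin, exposed to pin-transferred compounds, and grown at 37 °C for at least 48 hr. Viability was read as ATP luminescence.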
HepG2 tox = HepG2 cytotoxicity, counter-screen for TGF-b inhibitors. HepG2 CAGA-GFP viability, ATP luminescence, 18 h. hit rate 0.76% among 410,000. AID 588856. Potency, µM (doses to about 46.1 µM), for inactives: top-dose activity change, negative = cytotoxicity, hits mostly cytotoxic
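HepG2 CAGA-GFP cells (1000/well, DMEM with 1% FBS) received compound, then TGF-beta at 500 pg/mL final, and were incubated 18 hours at 37 degrees C. Viability was read by CellTiter-Glo luminescence. Media-only wells were set as complete cell-killing and DMSO as no toxicity.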
TDP1 cell noCPT = qHTS for Inhibitors of human tyrosyl-DNA phosphodiesterase 1 (TDP1): qHTS in cells in absence of CPT | DT40 Tdp1-/- hTDP1 cells, no CPT, ATP luminescence, 48 h | Potency, µM (doses to about 46.2 µM), for inactives: top-dose activity change, negative = growth inhibition, actives largely listed as inhibitors | hit rate 15% among 420,000; note: % is set by controls: 0 for no effect and ±100 for the full control effect; nearly all actives have a fitted effect of over 55% in size
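A cellular qHTS used chicken DT40 cells lacking endogenous Tdp1 but carrying stably transfected human TDP1. Compounds were applied without camptothecin, and cell growth kinetics were judged by ATP-dependent luminescence after ≥48 hr.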
* = called active by the depositor; ? = inconclusive; . = no result shown; ! = a repeat was not active; [ ] = remark or other dose. Calls come from the whole dose curve; as a rule, active = well fitted curve in the direction sought with a large enough effect; inconclusive = small, poorly fitted or top-dose-only effect, or another doubt; inactive = no such curve, though single readings can be large; an effect the other way counts as inactive or inconclusive. Potency is the fitted concentration of half-maximal effect.

SMILES	HT1080-NT tox	HT1080 IDH1KD tx	TGFb inhibitor	DT40 TDP1 CPT	HepG2 tox	TDP1 cell noCPT
Cc1cccc(C)c1OCc1cc(C(=O)NC2CCC2)no1	10.8%	15.6%	1.6%	-7.9%	7.1%	-12.2%
O=C(Nc1cccc(Cl)c1)c1nc[nH]c1C(=O)NCCCNC(=O)c1[nH]cnc1C(=O)Nc1cccc(Cl)c1	7.8%	10.1%	7.4%	-29.4%	-3.8%	?
CN(C)Cc1ccccc1-c1cccc2nccn12	5.5%	-0.7%	-12.0%	-20.9%	-16.9%	-13.6%
OCCC1CN(Cc2cnc(-c3cccc4ccccc34)nc2)CCN1C1CCCCC1 (configuration not stated)	-0.3%	-9.4%	-6.6%	23.1µM*	-37.6%	18.4µM*
CCOC(=O)Nc1sc2c(c1C(N)=O)CCC(C)C2 (configuration not stated)	15.5%	9.7%	4.5%	-14.2%	-6.4%	4.6%
COc1ccc(-c2noc(C(=O)NCc3ccc(F)cc3)n2)cc1OC	-7.6%	-2.6%	-4.7%	-1.6%	-5.0%	-10.0%
O=C(c1sc2ccccc2c1Cl)N(Cc1ccco1)C1CCS(=O)(=O)C1 (configuration not stated)	2.6%	-12.8%	-7.3%	?	-17.9%	25.9µM*
O=C(Nc1ccccn1)c1ccc2ccccc2c1O	-20.6%	-0.7%	-2.5%	3.1%	7.3%	14.6µM*
COc1cccc(C2c3[nH]c4ccccc4c3CCN2C(=O)c2ccccc2F)c1OC (configuration not stated)	?	?	?	?	6.8%	-96.6%
O=C(OC1CC2CC1[C@H]1CCCCN1C2=O)N1CCN(c2ccccc2)CC1 (some centres not stated)	8.6%	2.8%	.	1.8%	.	?
C[C@@H]1[C@H](c2ccccc2)OCCS(=O)(=O)N1Cc1ccccc1	.	.	1.2%	-7.2%	18.4%	-6.6%
Cc1sc2ncnc(Sc3nnnn3-c3ccccc3)c2c1C	10µM*	7.08µM*	12.6µM*!	5.8µM*	10µM*!	7.08µM*
Cc1nn2c(NCCN3CCOCC3)c3c(nc2c1-c1ccccc1)CCCC3	0.0%	2.0%	4.6%	2.59µM*	-46.7%	5.8µM*
O=C(Oc1ccc(Br)cc1)c1n[nH]c(=O)c2ccccc12	-1.2%	-2.8%	11.8%	-23.4%	4.3%	-16.2%
O=C(Nc1ccc(F)c(Cl)c1)c1csc([C@@H]2C[C@H](O)[C@@H](CO)O2)n1	15.4%	1.9%	-19.4%	?	-18.2%	-26.0%
O=C(Nc1ccc(Cl)cc1F)c1cc(S(=O)(=O)N2CCCCC2)ccc1F	0.6%	3.6%	?	26.0%	-1.1%	-8.0%
O=C(COC(=O)C1COc2ccccc2O1)c1ccccc1 (configuration not stated)	11.9%	-8.0%	-2.6%	-6.1%	4.0%	3.8%
CCn1c(-c2ccccc2)csc1=Nc1ccc(O)cc1	-6.4%	-14.9%	-27.1%	?	-26.2%	?
CON=C1C[C@]2(C[C@@H]3C[C@@H](C/C=C(\C)C[C@@H](C)/C=C/C=C4\CO[C@@H]5[C@H](O)C(C)=C[C@@H](C(=O)O3)[C@]45O)O2)O[C@H](/C(C)=C/C(C)C)[C@H]1C	.	.	.	4.22µM*!	.	21.1µM*!
Cc1ccc(-n2nc3c(c2NC(=O)C(C)(C)C)CS(=O)(=O)C3)cc1	1.3%	8.8%	-3.0%	-5.5%	0.5%	-24.4%
CCOc1cc(NC(=O)c2ccco2)c(OCC)cc1NC(=O)CCc1ccccc1OC	-5.2%	-3.4%	-35.1%	9.2µM*	-11.3%	7.31µM*
COc1ccc(Cc2c(C3CCCCC3)nc3c(Cl)cc(C(F)(F)F)cn23)c(C)c1	?	?	.	18.4µM*	.	?
Cc1ccc2c(C)c(C(=O)N3CCN(c4cnccn4)CC3)oc2c1C	1.9%	-8.3%	26.7%	?	28.3%	18.4µM*
COc1ccc(Nc2nc(NC(C)(C)C)nc(N3CCCC3)n2)c(OC)c1	?	?	?	23.1µM*	-61.5%	16.4µM*
CCOC(=O)CCC1(C(=O)OC)C(=O)CCCCCC=C1C(=O)OC (configuration not stated)	0.3%	-16.0%	-2.3%	0.3%	-18.4%	5.8%
SMILES	HT1080-NT tox	HT1080 IDH1KD tx	TGFb inhibitor	DT40 TDP1 CPT	HepG2 tox	TDP1 cell noCPT
COc1cc2c(=O)c(C(=O)c3ccc(C)c(C)c3)cn(Cc3ccc(F)cc3)c2cc1OC	.	.	22.3%	10.3µM*	2.0%	18.4µM*
O=S(=O)(c1ccc(F)cc1)N1CCN(c2nc(-c3cccs3)nc3cc(Cl)ccc23)CC1	.	.	30.6%	.	9.7%	.
CN(C)CCCN(C(=O)CCc1ccccc1)c1nc2ccc(Br)cc2s1	18.4µM*	?	15.8µM*	?	-101.9%	23.1µM*
CCCCCCCCCCCCCCCCCCCCCC(=O)Nc1ccn([C@@H]2O[C@H](CO)[C@@H](O)[C@@H]2O)c(=O)n1	.	.	.	2.66µM*	.	3.35µM*
CC(C)(C)c1ccc(C(=O)Nc2cnccn2)cc1	-13.0%	-14.3%	2.5%	-11.7%	-25.8%	?
O=c1cc(Nc2ccc3c(c2)OCCO3)[nH]c(=O)n1C1CCCCC1	?	?	-11.4%	14.6µM*	-22.6%	16.4µM*
CN(C)CCCN(C(=O)c1ccc(Br)s1)c1nc2cc3c(cc2s1)OCO3	?	?	?	9.2µM*	-59.9%	14.6µM*
O=c1c(-c2ccc(F)cc2)nc2cnc(N3CCOCC3)nc2n1Cc1cccs1	.	.	.	-23.5%	.	-20.7%
O=C(CN1C(=O)c2cccc3cccc1c23)N1CCN(c2ccccc2)CC1	2.3%	?	-21.2%	-18.3%	-4.5%	-11.0%
COc1ccc(N2CCN(C(=O)c3ccc(CSc4ccccc4)cc3)CC2)cc1	-4.9%	-0.2%	-6.2%	-8.3%	-38.0%	-25.9%
O=C1Nc2ccc(S(=O)(=O)N3CCCC3)c3ccc(S(=O)(=O)N4CCCC4)c1c23	-11.8%[9.24 µM]	-25.8%	-19.8%	8.2µM*	11.0%	?
